This passage reports inhibition results from ChEMBL document CHEMBL1961873, “Compounds: GSK PKIS; Assays: Nanosyn kinase panel” (2012).

Molecules are shown by their SMILES.

Chain of Epidermal growth factor receptor (Homo sapiens), P00533 [L858R,T790M] (P00533 whole entry T790M/L858R, looked up): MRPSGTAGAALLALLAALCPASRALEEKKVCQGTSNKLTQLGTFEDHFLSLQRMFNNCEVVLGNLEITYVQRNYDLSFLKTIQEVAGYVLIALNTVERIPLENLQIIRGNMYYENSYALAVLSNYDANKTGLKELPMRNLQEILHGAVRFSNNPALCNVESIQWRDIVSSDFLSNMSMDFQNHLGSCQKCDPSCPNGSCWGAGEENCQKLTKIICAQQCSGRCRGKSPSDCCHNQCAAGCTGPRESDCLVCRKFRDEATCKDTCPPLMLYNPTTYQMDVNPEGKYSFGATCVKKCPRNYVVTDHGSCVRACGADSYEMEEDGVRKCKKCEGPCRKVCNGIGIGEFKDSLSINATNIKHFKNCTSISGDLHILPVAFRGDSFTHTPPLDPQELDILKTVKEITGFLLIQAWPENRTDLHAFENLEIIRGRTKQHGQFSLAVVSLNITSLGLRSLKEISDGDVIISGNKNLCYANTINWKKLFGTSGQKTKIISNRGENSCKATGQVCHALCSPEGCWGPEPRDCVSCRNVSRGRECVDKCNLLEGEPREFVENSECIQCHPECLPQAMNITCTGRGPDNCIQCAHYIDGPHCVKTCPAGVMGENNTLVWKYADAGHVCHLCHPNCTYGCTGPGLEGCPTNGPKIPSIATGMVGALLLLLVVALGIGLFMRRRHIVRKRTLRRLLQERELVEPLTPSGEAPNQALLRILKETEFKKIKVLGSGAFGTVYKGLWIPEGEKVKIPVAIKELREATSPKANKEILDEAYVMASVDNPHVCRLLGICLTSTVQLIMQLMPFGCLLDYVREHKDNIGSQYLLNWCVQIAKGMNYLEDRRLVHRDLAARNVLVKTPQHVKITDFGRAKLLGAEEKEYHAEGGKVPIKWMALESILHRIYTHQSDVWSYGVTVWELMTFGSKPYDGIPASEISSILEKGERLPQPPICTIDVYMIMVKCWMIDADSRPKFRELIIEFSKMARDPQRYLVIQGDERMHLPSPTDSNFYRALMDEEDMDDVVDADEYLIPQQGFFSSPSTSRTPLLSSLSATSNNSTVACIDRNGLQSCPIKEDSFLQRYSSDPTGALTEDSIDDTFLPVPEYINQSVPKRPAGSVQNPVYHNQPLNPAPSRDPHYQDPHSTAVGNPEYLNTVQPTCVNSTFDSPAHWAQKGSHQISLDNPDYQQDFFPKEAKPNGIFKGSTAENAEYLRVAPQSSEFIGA
Chain of Epidermal growth factor receptor (Homo sapiens), P00533 [T790M] (P00533 whole entry T790M): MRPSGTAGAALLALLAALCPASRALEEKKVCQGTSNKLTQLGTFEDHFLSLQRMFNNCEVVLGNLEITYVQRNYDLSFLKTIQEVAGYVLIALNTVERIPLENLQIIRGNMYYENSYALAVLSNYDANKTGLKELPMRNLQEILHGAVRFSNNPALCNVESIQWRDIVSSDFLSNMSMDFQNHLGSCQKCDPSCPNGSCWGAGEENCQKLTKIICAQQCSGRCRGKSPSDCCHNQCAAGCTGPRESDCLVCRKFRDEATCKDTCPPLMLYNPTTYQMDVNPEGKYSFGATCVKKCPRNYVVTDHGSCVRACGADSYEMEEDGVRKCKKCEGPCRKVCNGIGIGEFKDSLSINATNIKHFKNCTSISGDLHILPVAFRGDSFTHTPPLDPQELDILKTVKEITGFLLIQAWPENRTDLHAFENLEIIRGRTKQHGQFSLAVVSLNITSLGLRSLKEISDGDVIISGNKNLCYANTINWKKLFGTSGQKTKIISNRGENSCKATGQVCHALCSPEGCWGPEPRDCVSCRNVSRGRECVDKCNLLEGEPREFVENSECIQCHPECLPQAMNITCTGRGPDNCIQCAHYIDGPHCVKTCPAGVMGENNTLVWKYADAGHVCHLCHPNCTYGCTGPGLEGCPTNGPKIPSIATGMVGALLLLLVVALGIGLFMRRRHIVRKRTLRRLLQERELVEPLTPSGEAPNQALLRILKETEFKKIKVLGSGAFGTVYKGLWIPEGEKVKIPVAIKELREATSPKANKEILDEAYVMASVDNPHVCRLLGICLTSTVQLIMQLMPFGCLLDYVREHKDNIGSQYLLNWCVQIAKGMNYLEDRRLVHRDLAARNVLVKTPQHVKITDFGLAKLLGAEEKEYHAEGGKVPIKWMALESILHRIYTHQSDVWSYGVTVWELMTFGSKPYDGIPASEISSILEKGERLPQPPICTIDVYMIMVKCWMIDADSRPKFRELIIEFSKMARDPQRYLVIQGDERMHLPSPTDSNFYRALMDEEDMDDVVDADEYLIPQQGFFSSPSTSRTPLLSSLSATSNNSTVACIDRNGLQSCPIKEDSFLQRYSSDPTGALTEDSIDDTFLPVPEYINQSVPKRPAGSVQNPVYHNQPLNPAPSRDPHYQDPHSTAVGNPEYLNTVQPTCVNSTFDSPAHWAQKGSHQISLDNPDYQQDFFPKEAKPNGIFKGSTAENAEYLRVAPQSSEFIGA

The subject of one experiment is Epidermal growth factor receptor (Homo sapiens), P00533 [T790M]. Particulars: at 1 µM.
Consider `CCS(=O)(=O)c1ccc(OC)c(Nc2ncc(-c3cccc(OC)c3)o2)c1`, for which the inhibition is -0.32%.

As to `COc1cc2ncn(-c3cc(OCc4ccccc4S(C)(=O)=O)c(C#N)s3)c2cc1OC`, the inhibition was 8.63%.

As for `OCc1ccc(-c2nc(-c3ccccn3)c(-c3ccc4c(c3)OCO4)[nH]2)cc1`, the inhibition was determined as 0.84%.

For `COc1cc(/C=N/Nc2ncnc3c2cnn3C(C)C)ccc1O`, the inhibition was 0.47%.

In the case of `Nc1nccc(-c2c(-c3ccc(F)cc3)nn3cc(C(F)(F)F)ccc23)n1`, the inhibition was found to be 2.37%.

Take `CN(C)CCCn1c(-c2nonc2N)nc2cnccc21`: the inhibition is 4.68%.

Turning to `COc1cc(Nc2nccc(-c3cnn4ncccc34)n2)cc(OC)c1`, the inhibition was -0.64%.

Consider `NS(=O)(=O)c1cccc(-c2cc3ccncc3cc2OCc2ccccc2)c1`, for which the inhibition is 1.71%.

Regarding `CN1CCN(C(=O)c2ccc(NC(=O)Nc3ccc(N(C)c4ccnc(Nc5ccc(CS(C)(=O)=O)cc5)n4)cc3)cc2)CC1`, the inhibition came to 1.47%.

Turning to `Cc1ccc2c(c1)/C(=N/Nc1ccc(S(N)(=O)=O)cc1)C(=O)N2`, the inhibition is -3%.

Consider `Cc1ccc(NC(=O)CC2CC2)cc1-c1ccc(C(=O)NCC2CC2)cc1`, for which the inhibition was 2.09%.

For `CN(c1ccc(NC(=O)Nc2ccc(OC(F)(F)F)cc2)cc1)c1ccnc(Nc2cccc(S(N)(=O)=O)c2)n1`, the inhibition worked out at 1.56%.

For `C[C@@H](Oc1cc(-n2cnc3ccc(OC[C@@H](O)CO)cc32)sc1C(N)=O)c1ccccc1Cl`, the inhibition is -1.48%.

As to `Cc1ccc(C(=O)NC2CC2)cc1-c1ccc2[nH]ncc2c1`, the inhibition is -3.14%.

Turning to `COc1ccc(-c2nn3ncccc3c2-c2ccnc(Nc3cccc(C(F)(F)F)c3)n2)cc1`, the inhibition is 2.06%.

Take `CC(C)c1ccc2c(c1)NC(=O)/C2=N/Nc1ccc(S(N)(=O)=O)cc1`: the inhibition was -1.35%.

Regarding `NS(=O)(=O)c1ccc(NC=C2C(=O)Nc3ccc4ncsc4c32)cc1`, the inhibition was found to be 2.64%.

With `C[C@@H](Oc1cc(-n2cnc3ccc(OCC4CCN(C)CC4)cc32)sc1C(N)=O)c1ccccc1C(F)(F)F`, the inhibition is 1.67%.

As for `Cc1ccc(Nc2ccnc(Nc3cccc(C(N)=O)c3)n2)cc1O`, the inhibition stood at 14.9%.

Turning to `CCS(=O)(=O)c1ccc(OC)c(Nc2nccc(N(C)c3ccc4c(C)n[nH]c4c3)n2)c1`, the inhibition is 18.8%.

`COC(=O)Nc1nc2cc(Oc3ccc(NC(=O)Nc4cccc(Br)c4)cc3)ccc2[nH]1`: the inhibition amounted to 2.61%.

With `CC(C)c1ccc(Nc2nccc(-c3cnn4ncccc34)n2)cc1`, the inhibition came out at 2.45%.

On to `NS(=O)(=O)c1ccc(N/N=C2\C(=O)Nc3ccc(Cl)cc32)cc1`, for which the inhibition was determined as 4.35%.

Take `COc1cccc(-n2ncc3c(N/N=C/c4ccc(C)cc4)ncnc32)c1`: the inhibition came to 2.25%.

For the compound `CCn1c(-c2nonc2N)nc2ccc(F)cc21`, the inhibition stood at 6.26%.

In the case of `COc1cc2ncnc(Nc3ccc4c(cnn4Cc4ccccc4)c3)c2cc1OC`, the inhibition came to 36.2%.

For the compound `Cc1cc(-c2ccccn2)cc(C)c1/C=C/c1cncc(-c2nn[nH]n2)c1`, the inhibition is 1.45%.

`CS(=O)(=O)Nc1cccc(-c2ccc3c(NC(=O)C4CC4)n[nH]c3c2)c1`: the inhibition is -1.01%.

Turning to `O=C1Nc2ccc(-c3cccnc3)cc2C1=Cc1cc(Br)c(O)c(Br)c1`, the inhibition is 0.57%.

The subject of another experiment is Epidermal growth factor receptor (Homo sapiens), P00533 [L858R,T790M]. To be noted: at 0.1 µM.
Regarding `CCS(=O)(=O)c1ccc(OC)c(Nc2ncc(-c3cccc(OC)c3)o2)c1`, the inhibition is -0.04%.

Turning to `COc1cc2ncn(-c3cc(OCc4ccccc4S(C)(=O)=O)c(C#N)s3)c2cc1OC`, the inhibition worked out at 16.9%.

For `OCc1ccc(-c2nc(-c3ccccn3)c(-c3ccc4c(c3)OCO4)[nH]2)cc1`, the inhibition was found to be 3.54%.

For the compound `COc1cc(/C=N/Nc2ncnc3c2cnn3C(C)C)ccc1O`, the inhibition was -0.23%.

In the case of `Nc1nccc(-c2c(-c3ccc(F)cc3)nn3cc(C(F)(F)F)ccc23)n1`, the inhibition is -0.45%.

In the case of `CN(C)CCCn1c(-c2nonc2N)nc2cnccc21`, the inhibition is -0.67%.

With `COc1cc(Nc2nccc(-c3cnn4ncccc34)n2)cc(OC)c1`, the inhibition was 2.35%.

With `NS(=O)(=O)c1cccc(-c2cc3ccncc3cc2OCc2ccccc2)c1`, the inhibition is 1.48%.

In the case of `CN1CCN(C(=O)c2ccc(NC(=O)Nc3ccc(N(C)c4ccnc(Nc5ccc(CS(C)(=O)=O)cc5)n4)cc3)cc2)CC1`, the inhibition was -1.16%.

Take `Cc1ccc2c(c1)/C(=N/Nc1ccc(S(N)(=O)=O)cc1)C(=O)N2`: the inhibition is -4.55%.

Regarding `Cc1ccc(NC(=O)CC2CC2)cc1-c1ccc(C(=O)NCC2CC2)cc1`, the inhibition worked out at 0.02%.

`CN(c1ccc(NC(=O)Nc2ccc(OC(F)(F)F)cc2)cc1)c1ccnc(Nc2cccc(S(N)(=O)=O)c2)n1`: the inhibition was 2.59%.

With `C[C@@H](Oc1cc(-n2cnc3ccc(OC[C@@H](O)CO)cc32)sc1C(N)=O)c1ccccc1Cl`, the inhibition was -1.15%.

Regarding `Cc1ccc(C(=O)NC2CC2)cc1-c1ccc2[nH]ncc2c1`, the inhibition is -2.32%.

As to `COc1ccc(-c2nn3ncccc3c2-c2ccnc(Nc3cccc(C(F)(F)F)c3)n2)cc1`, the inhibition is -0.41%.

`CC(C)c1ccc2c(c1)NC(=O)/C2=N/Nc1ccc(S(N)(=O)=O)cc1`: the inhibition was -0.97%.

For `NS(=O)(=O)c1ccc(NC=C2C(=O)Nc3ccc4ncsc4c32)cc1`, the inhibition came out at 3.17%.

As to `C[C@@H](Oc1cc(-n2cnc3ccc(OCC4CCN(C)CC4)cc32)sc1C(N)=O)c1ccccc1C(F)(F)F`, the inhibition was found to be 1.72%.

On to `Cc1ccc(Nc2ccnc(Nc3cccc(C(N)=O)c3)n2)cc1O`, for which the inhibition came to 2.53%.

For `CCS(=O)(=O)c1ccc(OC)c(Nc2nccc(N(C)c3ccc4c(C)n[nH]c4c3)n2)c1`, the inhibition came to 2.67%.

As for `COC(=O)Nc1nc2cc(Oc3ccc(NC(=O)Nc4cccc(Br)c4)cc3)ccc2[nH]1`, the inhibition was -0.2%.

On to `CC(C)c1ccc(Nc2nccc(-c3cnn4ncccc34)n2)cc1`, for which the inhibition was -0.56%.

For `NS(=O)(=O)c1ccc(N/N=C2\C(=O)Nc3ccc(Cl)cc32)cc1`, the inhibition was -0.89%.

For the compound `COc1cccc(-n2ncc3c(N/N=C/c4ccc(C)cc4)ncnc32)c1`, the inhibition came to 1.79%.

As to `CCn1c(-c2nonc2N)nc2ccc(F)cc21`, the inhibition worked out at 3.36%.

Take `COc1cc2ncnc(Nc3ccc4c(cnn4Cc4ccccc4)c3)c2cc1OC`: the inhibition was found to be 1.03%.

In the case of `Cc1cc(-c2ccccn2)cc(C)c1/C=C/c1cncc(-c2nn[nH]n2)c1`, the inhibition is -2.34%.

For `CS(=O)(=O)Nc1cccc(-c2ccc3c(NC(=O)C4CC4)n[nH]c3c2)c1`, the inhibition is 0.55%.

Turning to `O=C1Nc2ccc(-c3cccnc3)cc2C1=Cc1cc(Br)c(O)c(Br)c1`, the inhibition stood at 2.96%.
